Experimental data reported in ChEMBL document CHEMBL1157539, “Thousands of chemical starting points for antimalarial lead identification” (Nature, 2010).

Key:
Type in all cases: functional
Plasmodium falciparum [1] = experiment: GSK_TCMDC: Inhibition of Plasmodium falciparum 3D7 in whole red blood cells, using parasite LDH activity as an index of growth. Test compounds present at 2uM
Plasmodium falciparum [2] = experiment: GSK_TCMDC: Inhibition of Plasmodium falciparum Dd2 in whole red blood cells, using parasite LDH activity as an index of growth. Test compounds present at 2uM
HepG2 = experiment: GSK_TCMDC: Percent inhibition of human HepG2 cell line. Test compounds present at 10uM.

SMILES: Cc1cc(-c2cccc(CNC3CCN(C)CC3)c2)ccc1S(=O)(=O)NCCc1ccccn1.O=C(O)C(F)(F)F
- Inhibition (Plasmodium falciparum [1]): 97%
- Inhibition (Plasmodium falciparum [2]): 72%
- Inhibition (HepG2): 22%

SMILES: CCOc1ccc(C(=O)Nc2cc(Br)c3c(c2)CNCC3)cc1C#N.Cl
- Inhibition (Plasmodium falciparum [1]): 97%
- Inhibition (Plasmodium falciparum [2]): 32%
- Inhibition (HepG2): 17%

SMILES: COc1ccc(C2C(C(=O)Nc3ccc(C)cc3Br)c3ccccc3C(=O)N2C)cc1 (stereo not drawn)
- Inhibition (Plasmodium falciparum [1]): 96%
- Inhibition (Plasmodium falciparum [2]): 2%
- Inhibition (HepG2): 4%

SMILES: Cc1cc2ncn(-c3nccc(NCc4ccc(F)c(C)c4)n3)c2cc1C.O=C(O)C(F)(F)F
- Inhibition (Plasmodium falciparum [1]): 90%
- Inhibition (Plasmodium falciparum [2]): 82%
- Inhibition (HepG2): 10%

SMILES: COc1ccc(Nc2nc(NCc3cccc(NS(C)(=O)=O)c3)cc(-c3ccc(OC)cc3)n2)cc1
- Inhibition (Plasmodium falciparum [1]): 84%
- Inhibition (Plasmodium falciparum [2]): 5%
- Inhibition (HepG2): 0%

SMILES: Cc1cc2c(cc1C(F)(F)F)N(C(=O)Nc1cc(C(=O)NCCN(C)C)cc(C(F)(F)F)c1)CC2
- Inhibition (Plasmodium falciparum [1]): 100%
- Inhibition (Plasmodium falciparum [2]): 50%
- Inhibition (HepG2): 19%

SMILES: COc1cccc(Nc2nnc(SCC(=O)NNC(=O)c3ccccn3)s2)c1
- Inhibition (Plasmodium falciparum [1]): 99%
- Inhibition (Plasmodium falciparum [2]): 95%
- Inhibition (HepG2): 52%

SMILES: Cl.Cn1ncc2c3c(CCN4CCC(NCc5ccc6c(c5)NC(=O)CO6)CC4)c(Cl)cnc3ccc21
- Inhibition (Plasmodium falciparum [1]): 100%
- Inhibition (Plasmodium falciparum [2]): 92%
- Inhibition (HepG2): 18%

SMILES: Cc1c(-c2cccc(C(C)(C)NC3CCN(Cc4ccccc4)CC3)c2)cnc(N)c1C.Cl
- Inhibition (Plasmodium falciparum [1]): 100%
- Inhibition (Plasmodium falciparum [2]): 39%
- Inhibition (HepG2): 14%

SMILES: COc1cc(Cc2cnc(N)nc2N)cc(OCCCCC2NC(=O)NC2=O)c1OC (stereo not drawn)
- Inhibition (Plasmodium falciparum [1]): 94%
- Inhibition (Plasmodium falciparum [2]): 0%
- Inhibition (HepG2): 2%

SMILES: CNC(=O)c1cnc(Nc2ccc(N3CCN(C)CC3)cc2)nc1Nc1cccc(OC)c1.O=C(O)C(F)(F)F
- Inhibition (Plasmodium falciparum [1]): 100%
- Inhibition (Plasmodium falciparum [2]): 100%
- Inhibition (HepG2): 19%
